From PubChem BioAssay come the findings set out here.

This is one part of the list. Calls of active or inactive are those of the source.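 How the source made its calls, unless noted: active means at 20 µM dose, 40% or more inhibition averaged across four replicates; inactive means the rest.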

Test [1] can be described thus: inhibition of PEG-3 promoter luciferase signal – cell-based, HeLa, luciferase reporter, single concentration, confirmation (AID 602417). The following applies: HeLa PEG-Prom luciferase reporter, luminescence, overnight; at 20 µM; stronger effect = higher value. A general note: A reporter such as luciferase makes a cellular process visible.
Test [2] addresses PEG-3 (UniProt Q6IN02). Nature of the test: inhibition of PEG-3 promoter-driven reporter – cell-based, HeLa, luciferase, CREF/GAPDH counter-screen panel, dose response (AID 624167). As to conditions: CREF/GAPDH counter-screens; HeLa PEG-Prom luciferase reporter, overnight, run 1, dose range 1, at 100 µM (top of the series) unless noted. In general terms: A counterscreen serves to expose hits that act by an unwanted route or on another target.

Test [3] deals with PEG-3 (UniProt Q6IN02). Described as above. The following applies: CREF/GAPDH counter-screens; HeLa PEG-Prom luciferase reporter, overnight, run 2, dose range 1, at 100 µM (top of the series) unless noted.
Test [4] concerns the target Tumor necrosis factor receptor superfamily member 10B (Homo sapiens) (UniProt O14763). The experiment in a line: viability loss of caspase-8 NB7 cells with TRAIL – with/without TRAIL, luminescence panel, confirmation (AID 651596; in the data active means activity above about 50%). As to conditions: NB7 neuroblastoma + caspase-8, TRAIL sensitization, NB7 Caspase-8, with TRAIL, mean of runs, at 10 µM, stronger effect = higher value.

Test in test [5]: as above
The following applies: NB7 neuroblastoma + caspase-8, without TRAIL, NB7 Caspase-8, without TRAIL, mean of runs, at 10 µM.

The target of test [6] is Tumor necrosis factor receptor superfamily member 10B (Homo sapiens) (UniProt O14763). The experiment in a line: compound enhancement of TRAIL-induced cell killing – NB7 cells plus caspase-8, luminescence, panel, dose response (AID 652002). The following applies: NB7 neuroblastoma +caspase-8, TRAIL sensitization, luminescence viability, NB7+Caspase-8, with TRAIL, run 1; at 12.5 µM (top of the series).

For test [7] the target is unchanged. The test is described as above. As to conditions: NB7 neuroblastoma +caspase-8, TRAIL sensitization, luminescence viability, NB7+Caspase-8, with TRAIL, run 2; at 12.5 µM (top of the series).
Test in test [8]: as above
The following applies: NB7 neuroblastoma +caspase-8, no TRAIL, compound-alone cytotoxicity counter-screen, luminescence viability, NB7+Caspase-8, run 1; at 12.5 µM (top of the series) unless noted.

Test in test [9]: as above
As to conditions: NB7 neuroblastoma +caspase-8, no TRAIL, compound-alone cytotoxicity counter-screen, luminescence viability, NB7+Caspase-8, run 2; at 12.5 µM (top of the series) unless noted.

Test [10] in a line: NF-kB reporter suppression in CF airway cells – cell-based, GFP fluorescence, single concentration, confirmation (AID 602472; in the data active means inhibition above about 40%;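 further: stimulus PAF is a Pseudomonas aeruginosa filtrate and not platelet activating factor; plate controls were DMSO wells with stimulus for no effect and unstimulated DMSO wells for full effect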). The following applies: KKLEB CF airway cells, PAF-induced NF-kB-GFP fluorescence, overnight; at 5 µM; stronger effect = higher value.
For test [11], the system named is Rat fibroblasts (CREF). Nature of the test: inhibition of PEG-3 promoter-driven reporter – cell-based, HeLa, luciferase, CREF/GAPDH counter-screen panel, dose response (AID 624167). As to conditions: CREF/GAPDH counter-screens; run 1, dose range 1, at 100 µM (top of the series).
For test [12], the system named is Rat fibroblasts (CREF). The test is described as above. The following applies: CREF/GAPDH counter-screens; run 2, dose range 1, at 100 µM (top of the series).
Test [13] in a line: NFkB reporter suppression in cystic fibrosis bronchial cells – cell-based, uHTS hits, panel, cytotoxicity readout, dose response (AID 624344). The following applies: CF bronchial epithelial cells, PAF-induced NFkB reporter inhibition, with PAF, run 1; at 79 µM (top of the series) unless noted.
Test in test [14]: as above
As to conditions: CF bronchial epithelial cells, PAF-induced NFkB reporter inhibition, with PAF, run 2; at 79 µM (top of the series) unless noted.

Test [15] in a line: HIF-2a driven luciferase blockers, single dose – luminescence, 786-0 RCC cells, confirmation (AID 651580;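 active means mean inhibition across four replicates of at least 40 percent at the single tested concentration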). As to conditions: HIF-2a luciferase reporter luminescence, overnight, at 18.8 µM, stronger effect = higher value.
Test [16] in a line: HIF-1a luciferase reporter signal reduction – MiaPaCa-2 cells, single concentration, counter-screen for HIF-2a inhibitor project, confirmation (AID 651589;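 active means mean inhibition of the reporter signal across four replicates at the single tested dose of 50% or more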). The following applies: MiaPaCa-2 HIF-1a luciferase reporter, desferoxamine, overnight; at 18.8 µM; stronger effect = higher value.
For test [17], the target named is COP9 signalosome complex subunit 5 (Homo sapiens) (UniProt Q92905). The experiment in a line: blockers of CSN-driven cullin deneddylation – biochemical, fluorescence polarization, single concentration, SCF-Nedd8OG substrate, confirmation (AID 720654; in the data active means inhibition above about 50%;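 further: 0% = DMSO with enzyme and 100% = no enzyme wells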). The following applies: Csn5 deneddylation of SCF-Nedd8OG, 90 min, at 16.6 µM, stronger effect = higher value.
Test [18] has as its target 72 kDa type IV collagenase (Homo sapiens) (UniProt P08253). Nature of the test: human MMP-2 inhibitors, single-point check – biochemical, fluorescence, single concentration, counter-screen for CSN deneddylation inhibitor project, confirmation (AID 720655;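 active means corrected plate-normalized z-score of 5 or more, or -5 or less, or inhibition of 15% or more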;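 further: plate controls were DMSO wells with enzyme for no effect and buffer wells lacking MMP-2 for full effect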). As to conditions: recombinant MMP-2, FRET substrate fluorescence, 60 min; at 16.6 µM.
For another test, the target named is Prothrombin (Bos taurus) (UniProt P00735). The experiment in a line: thrombin cleavage blockers, FP readout – biochemical, fluorescence polarization, single concentration, counter-screen for CSN deneddylation inhibitor project, confirmation (AID 720656;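 active means inhibition at or above a set limit, with a fluorescence interference ratio between 0.5 and a set maximum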). The following applies: bovine thrombin cleavage of Ub4-pepOG, at 16.6 µM, stronger effect = higher value. A general note: In fluorescence polarisation assays a small probe gives low polarisation when free and higher when bound to something large.
Chain of Prothrombin (Bos taurus) (P00735 whole entry, looked up): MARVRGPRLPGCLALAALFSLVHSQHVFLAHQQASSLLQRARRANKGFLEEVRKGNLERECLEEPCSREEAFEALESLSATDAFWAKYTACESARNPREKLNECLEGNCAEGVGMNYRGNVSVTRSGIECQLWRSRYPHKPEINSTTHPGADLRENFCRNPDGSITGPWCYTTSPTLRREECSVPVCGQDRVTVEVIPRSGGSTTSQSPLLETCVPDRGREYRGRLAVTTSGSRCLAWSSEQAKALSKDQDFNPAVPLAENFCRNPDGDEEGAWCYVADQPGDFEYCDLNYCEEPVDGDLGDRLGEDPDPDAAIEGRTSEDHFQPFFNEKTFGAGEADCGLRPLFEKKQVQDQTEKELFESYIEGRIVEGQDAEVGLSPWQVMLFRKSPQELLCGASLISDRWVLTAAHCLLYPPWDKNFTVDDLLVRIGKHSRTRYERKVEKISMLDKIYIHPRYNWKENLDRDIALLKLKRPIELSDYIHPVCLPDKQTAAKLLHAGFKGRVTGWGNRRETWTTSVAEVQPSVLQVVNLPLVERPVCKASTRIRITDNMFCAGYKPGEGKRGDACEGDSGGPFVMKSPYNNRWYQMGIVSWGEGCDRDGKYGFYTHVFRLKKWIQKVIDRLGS

Chain of PEG-3 (Q6IN02 whole entry, looked up): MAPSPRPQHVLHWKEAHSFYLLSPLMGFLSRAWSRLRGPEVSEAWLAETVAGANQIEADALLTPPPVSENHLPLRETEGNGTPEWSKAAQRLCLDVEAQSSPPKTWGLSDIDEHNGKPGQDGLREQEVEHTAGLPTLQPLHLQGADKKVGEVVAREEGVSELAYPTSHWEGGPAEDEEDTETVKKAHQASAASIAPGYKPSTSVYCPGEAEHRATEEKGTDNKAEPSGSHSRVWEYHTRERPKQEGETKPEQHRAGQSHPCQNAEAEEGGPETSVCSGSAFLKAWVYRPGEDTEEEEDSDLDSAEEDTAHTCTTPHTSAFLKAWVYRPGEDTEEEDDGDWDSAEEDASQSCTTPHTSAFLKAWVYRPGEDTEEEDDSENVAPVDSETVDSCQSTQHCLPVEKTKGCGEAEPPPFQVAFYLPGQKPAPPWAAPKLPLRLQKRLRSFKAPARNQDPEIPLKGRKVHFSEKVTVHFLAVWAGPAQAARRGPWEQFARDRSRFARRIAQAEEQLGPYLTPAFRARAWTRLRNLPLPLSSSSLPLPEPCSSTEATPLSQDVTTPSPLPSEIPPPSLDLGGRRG
Chain of Tumor necrosis factor receptor superfamily member 10B (Homo sapiens) (O14763 whole entry, looked up): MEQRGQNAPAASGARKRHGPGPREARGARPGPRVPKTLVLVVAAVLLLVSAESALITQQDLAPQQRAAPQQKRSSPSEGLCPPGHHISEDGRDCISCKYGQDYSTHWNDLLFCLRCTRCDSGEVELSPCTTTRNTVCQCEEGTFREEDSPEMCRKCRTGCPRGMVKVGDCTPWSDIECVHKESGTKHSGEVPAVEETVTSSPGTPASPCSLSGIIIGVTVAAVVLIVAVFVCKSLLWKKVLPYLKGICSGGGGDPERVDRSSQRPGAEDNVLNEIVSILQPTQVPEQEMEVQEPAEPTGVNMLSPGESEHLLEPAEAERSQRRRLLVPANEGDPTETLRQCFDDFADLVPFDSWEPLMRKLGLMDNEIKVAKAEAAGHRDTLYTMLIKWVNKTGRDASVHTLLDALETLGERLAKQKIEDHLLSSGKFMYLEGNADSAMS
Chain of COP9 signalosome complex subunit 5 (Homo sapiens) (Q92905 whole entry, looked up, one chain of several): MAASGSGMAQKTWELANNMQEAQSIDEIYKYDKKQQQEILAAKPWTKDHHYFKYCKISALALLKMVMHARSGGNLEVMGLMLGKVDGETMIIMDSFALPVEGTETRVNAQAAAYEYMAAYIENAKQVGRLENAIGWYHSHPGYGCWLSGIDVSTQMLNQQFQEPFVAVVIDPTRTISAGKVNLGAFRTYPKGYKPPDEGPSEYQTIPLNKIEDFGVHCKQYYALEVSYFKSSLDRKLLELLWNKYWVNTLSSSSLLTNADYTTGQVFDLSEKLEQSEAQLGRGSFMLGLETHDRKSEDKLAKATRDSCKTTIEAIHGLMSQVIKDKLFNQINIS
Chain of 72 kDa type IV collagenase (Homo sapiens) (P08253 whole entry, looked up): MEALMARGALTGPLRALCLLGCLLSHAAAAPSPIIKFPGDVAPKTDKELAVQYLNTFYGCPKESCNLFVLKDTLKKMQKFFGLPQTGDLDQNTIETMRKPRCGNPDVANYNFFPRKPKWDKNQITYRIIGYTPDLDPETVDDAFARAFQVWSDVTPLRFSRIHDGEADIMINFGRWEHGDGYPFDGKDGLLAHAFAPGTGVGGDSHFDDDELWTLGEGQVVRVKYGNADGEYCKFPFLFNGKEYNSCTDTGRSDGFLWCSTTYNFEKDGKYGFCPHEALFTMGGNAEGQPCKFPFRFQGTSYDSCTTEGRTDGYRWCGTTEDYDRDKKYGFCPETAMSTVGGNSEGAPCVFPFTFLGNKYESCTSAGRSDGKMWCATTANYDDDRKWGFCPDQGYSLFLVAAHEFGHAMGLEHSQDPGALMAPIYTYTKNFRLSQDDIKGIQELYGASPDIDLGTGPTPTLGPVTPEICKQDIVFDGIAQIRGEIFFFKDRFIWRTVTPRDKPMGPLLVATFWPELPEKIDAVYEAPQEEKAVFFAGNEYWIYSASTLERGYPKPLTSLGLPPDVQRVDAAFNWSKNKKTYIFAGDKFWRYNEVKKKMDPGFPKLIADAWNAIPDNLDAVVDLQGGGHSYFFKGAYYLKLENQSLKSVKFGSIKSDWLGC

As usually defined, the inhibition is the relative decrease from the control value, in per cent. Take `CCOc1ccc2nc(N(CCCN(C)C)C(=O)c3ccc(C(=O)c4ccccc4)cc3)sc2c1`: the inhibition in test [1] was 97.7% (active); with PEG-3 [2] it was 102%; with PEG-3 [3] it was 101%. The figures for the activity in test [4] and in [5] were 87.4% and 98.2%, respectively.
`Cc1nc(SCC(=O)Nc2cc(C)on2)c2c(C)c(C)sc2n1`: the inhibition in [1] is 33.6% (inactive).
On to `COc1ccc2sc(-c3ccc(S(C)(=O)=O)cc3)c(C#Cc3cncn3C)c2c1`, for which the inhibition in test [1] is 51.8% (active); with PEG-3 [2], -25.4%; with PEG-3 [3], 60.8% [run 2, dose range 1, at 50 µM]. Further, the activity in [4] is 66.7%; in test [5], 34.3%. The activity, % sensitization in test [6] was 13.3%; in [7], 10.2%; in test [8] it was -20.9%; in [9], -2.18%.
Regarding `C=CC[C@@H](CC(=O)N[C@@H](CO)Cc1ccccc1)C(=O)N[C@H](COC(=O)[C@H](CC=C)CC(=O)OC(C)(C)C)Cc1ccccc1`, in [1], the inhibition is 6.88% (inactive).
As to `COc1ccc(CNC(=O)/C(C#N)=C/c2cccc(OC)c2OC)cc1`, the inhibition in [10] is 34.1% (inactive).
As to `NS(=O)(=O)c1ccc(N=Nc2c(O)[nH]c3ccc(Br)cc23)cc1`, the inhibition in test [1] was 0.42% (inactive).
On to `O=C(CSc1nc(Nc2ccccc2)nc(N2CCOCC2)n1)Nc1cc(Cl)ccc1O`, for which the inhibition in test [1] was 78.8% (active); with PEG-3 [2], 98.4%; in the test with PEG-3 [3] it was 101%.
Take `CCN1CCN(c2nc(Nc3cc(OC)ccc3OC)nc(Nc3cc(OC)ccc3OC)n2)CC1`: the inhibition in test [1] is 70% (active); with PEG-3 [2], 47.9%; with PEG-3 [3], 53.1%.
As for `Cc1ccc(C)c(S(=O)(=O)N2CCN(c3ncnc4sccc34)CC2)c1`, the inhibition in test [1] is 69.5% (active); in the test with PEG-3 [2], 90.1%; in the test with PEG-3 [3], 91.3%; with Rat fibroblasts (CREF) [11], 13.9%; with Rat fibroblasts (CREF) [12], 74.8%. Besides, the activity amounted to 68.5% in test [4] and 69% in test [5].
As for `Cc1ccc(C(NC(=O)C2CCN(CCOc3ccc(Cl)cc3Cl)CC2)c2ccccn2)cc1` (stereo not given), the inhibition in test [1] was 36.9% (inactive).
As to `CN(O)C(=S)c1ccccc1`, the inhibition in [1] is 89.1% (active); in the test with PEG-3 [2] it was 27%; in the test with PEG-3 [3], 78.7%; in the test on Rat fibroblasts (CREF) [11], 0.489%; with Rat fibroblasts (CREF) [12], -19.9%.
Turning to `CCn1cc(CN2CCC(C(=O)Nc3cccc(-c4cccc(Cl)c4)c3)CC2)cn1`, the inhibition in test [1] was 94.5% (active); with PEG-3 [2] it was 99.1%; in the test with PEG-3 [3], 98.3%.
For the compound `c1nnc2c3c4c(sc3ncn12)CCC4`, in [10], the inhibition was 22.1% (inactive).
Consider `CSc1nc(N)c(C#N)c(-c2ccccc2Cl)c1C#N`, for which, in test [1], the inhibition is 70.6% (active).
Consider `O=c1[nH]c(=S)[nH]c(O)c1/C=C1\C=Nc2ccccc21`, for which the inhibition was 47.7% (active) in test [1]; 73% with PEG-3 [2]; 100% [run 2, dose range 1, at 50 µM] with PEG-3 [3].
Regarding `COc1ccc(OC)c(Cc2cnc3nc(N)nc(N)c3c2C)c1`, the inhibition in test [1] was 66.8% (active); with PEG-3 [2] it was 88.7%; in the test with PEG-3 [3] it was 86.7%.
On to `Cc1c(C(=O)Nc2cccc(Cl)c2)cn2c(nc3ccccc32)c1C#N`, for which the inhibition in test [1] is 10.5% (inactive).
On the same count and under the same terms, the same measure for `Cc1nnc(SCC(=O)N2c3ccccc3C(C)(c3ccc(Cl)cc3)CC2(C)C)s1` (stereo not given): 38.4% (inactive).
Turning to `CCCCNc1c(-c2cccc(Sc3ccc(OC)cc3)c2)nc2ccccn12`, the inhibition in [1] is 95.6% (active); in the test with PEG-3 [2] it was 94.7%; in the test with PEG-3 [3], 81.9%.
Regarding `COc1ccc(CN(C)C(=O)c2cc(-c3ccc(C)cc3C)nc3ccccc23)c(OC)c1OC`, the inhibition in [1] was 75.2% (active); in [10], 61.6% (active); in the test with PEG-3 [2] it was 102%; with PEG-3 [3], 102%; in [13], 103%; in [14] it was 111%.
Consider `CN1OC[C@@H]2CN(S(=O)(=O)c3cccc(C(F)(F)F)c3)[C@H](c3ccc(-c4cc5ccccc5o4)cc3)C[C@@H]21`, for which the inhibition in test [1] is 52.7% (active); in test [15], 46.4% (active); in [16] it was 75.2% (active); with PEG-3 [2], 60%; with PEG-3 [3], 73.1%; in the test on Rat fibroblasts (CREF) [11] it was 17%. The inhibition in the test with Rat fibroblasts (CREF) [12] worked out at 24.5%.
For the compound `c1ccc(C(=NNc2nc3ccccc3s2)c2ccccn2)cc1`, the inhibition in test [1] is 61% (active); with PEG-3 [2] it was 101%; in the test with PEG-3 [3], 102%.
Turning to `COc1ccc2c(c1)c(=Cc1ccc(N(C)C)cc1)c1cc(-c3ccccc3)[n+](C)n12`, the inhibition was 97.8% (active) in [1]; 65% (active) in test [17]; 81.7% (active) in test [18]; 67.8% (active) with Prothrombin (Bos taurus); 102% in the test with PEG-3 [2]; 102% in the test with PEG-3 [3]. For the same compound, the inhibition in the test with Rat fibroblasts (CREF) [11] is 99.5%; in the test on Rat fibroblasts (CREF) [12], 100%.
As for `Cc1ccc(OCC(=O)c2cc(C)n(Cc3ccco3)c2C)c([N+](=O)[O-])n1`, the inhibition in test [1] is 71.5% (active); in [15], 64.6% (active); in test [16] it was 82.9% (active); in the test with PEG-3 [2] it was 58%; in the test with PEG-3 [3] it was 62.9%; with Rat fibroblasts (CREF) [11] it was -20.4%. In the test on Rat fibroblasts (CREF) [12], the inhibition is -12.2%.
On to `COc1ccc(CNc2ncnc3ccccc23)cc1`, for which the inhibition was 47.6% (active) in [10], 112% in test [13] and 87% in [14].
As to `COc1ccc(NC(=O)c2sc3nc(C)nc(N4CCN(c5ccccn5)CC4)c3c2C)c(OC)c1`, the inhibition in test [10] was 38.6% (inactive).
On to `CCc1ccc(N(CC)c2ncnc3nc[nH]c23)cc1`, for which the figures for the inhibition in test [10], in [13] and in test [14] were 62.6% (active), 101% and 99.3%, respectively.
Consider `C#CCN(C[C@@H]1[C@@H](OC(=O)NC2CC2)[C@@H](OC(=O)NC2CC2)Cn2c(=O)ccc(=O)n21)S(=O)(=O)c1ccc(C)cc1`, for which the values for the inhibition in [10], in [13] and in test [14] were 61.6% (active), 102% and 111%, respectively.
On to `Cc1ccc([C@H]2C[C@H](O)[C@@H](n3cc(COC(=O)c4ccccc4)nn3)CN2CC2CCCCC2)cc1`, for which the inhibition in test [10] was -29.2% (inactive).
